# Experimental data as given in the supplement of paper PMC11865577.
# Where a name gives a salt, the structure may show the parent alone.
# What was measured:
# Assay in all cases: normalised indicator fluorescence (fraction of RNA + indicator signal without compound); higher = less displacement of indicator (weaker competition)
# Details in all cases: compound concentration: 5 uM, 30 min
# [1] = system: hsa-mir-191 loop
# Method in brief: (§1)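 In 96-well plates, RNA was combined with a TO-PRO-1 or TO-PRO-3 indicator in 20 mM phosphate pH 7.0 containing 20 mM NaCl and 80 mM KCl. Each compound was added as 0.25 μL of a 1 mM DMSO stock, giving about 5 uM final, and fluorescence was read on an Infinite 200 PRO after 30 min (excitation 485 or 620 nm). Values are the blank-corrected indicator fluorescence (buffer plus indicator subtracted) divided by the signal of RNA plus indicator without compound, averaged over two independent experiments.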
# [2] = system: hsa-mir-21 loop
# Method in brief: as §1
# [3] = system: hsa-mir-221 loop
# Method in brief: as §1
# [4] = system: hsa-mir-374a loop
# Method in brief: as §1
# [5] = system: hsa-mir-6850 loop
# Method in brief: as §1
# [6] = indicator: TO-PRO-1 0.1 uM, RNA concentration: 0.1 uM
# [7] = indicator: TO-PRO-3 0.5 uM, RNA concentration: 0.5 uM
SMILES,"normalised indicator fluorescence [1, 6]","normalised indicator fluorescence [1, 7]","normalised indicator fluorescence [2, 6]","normalised indicator fluorescence [2, 7]","normalised indicator fluorescence [3, 6]","normalised indicator fluorescence [3, 7]","normalised indicator fluorescence [4, 6]","normalised indicator fluorescence [4, 7]","normalised indicator fluorescence [5, 6]","normalised indicator fluorescence [5, 7]"
C/C1=C/CC[C@H](C)C(=O)C[C@@H](C(C)C)C(=O)C1 [Curdione],1.05,1.02,1.04,1.09,1.05,1.16,1.07,1.26,1.14,1.06
O=c1ncn2nc(Sc3ccc(F)cc3F)ccc2c1-c1c(Cl)cccc1Cl [Neflamapimod],1.04,1.05,0.973,1.04,1.03,1.22,1.07,1.3,0.955,1.02
Cn1cc(-c2ccc3c(c2)CCN3C(=O)Cc2cccc(C(F)(F)F)c2)c2c(N)ncnc21,1.04,1.1,1.06,1.07,1.08,1.03,1.23,1.18,0.993,1.18
CCNC(=O)c1[nH]nc(-c2cc(Cl)c(O)cc2O)c1-c1ccc(OC)cc1,1.01,1.05,1.05,1.06,1.02,0.975,1.11,1.11,0.952,1.05
N#CC(c1ccnc(OCc2ccc(CN3CCOCC3)cc2)n1)c1nc2ccccc2s1 (stereo not given),1.03,0.659,1.14,0.839,1.37,0.837,1.26,0.694,0.827,0.505
Cn1cc(C2=C(c3cn(CCCSC(=N)N)c4ccccc34)C(=O)NC2=O)c2ccccc21 [Ro 31-8220 Mesylate],1.38,0.894,,0.929,,0.947,,1.02,1.08,0.859
N#Cc1c(NC(=O)c2cccc3ccccc23)sc2c1CCCC2,1.04,0.988,1.02,1.01,0.919,1.02,,0.983,1.08,1.02
CNC(=O)c1ccc(C)c(-n2c(C)cc(OCc3ccc(F)cc3F)c(Br)c2=O)c1,1.02,1.03,1.03,1.02,1.19,1.05,1,1.08,0.914,1.04
NC(=O)N/N=C/c1ccc([N+](=O)[O-])o1 [Furacilin],1.06,1.02,0.909,1.06,1.14,1.03,1.15,1.16,0.927,1.04
O=C1O[C@H]([C@@H](O)CO)C(O)=C1O [L(+)-Ascorbic acid],1.01,1,0.953,1,1.05,1.11,1.05,1.12,1.09,1.06
Cc1cccc(CC(=O)N2CCc3c2ccc(-c2cn(C)c4ncnc(N)c24)c3F)n1,1.03,1.06,1,1.04,1.08,1.01,1.14,1.06,0.973,0.993
O=c1cc(-c2ccc(O)c(-c3c(O)cc(O)c4c(=O)cc(-c5ccc(O)cc5)oc34)c2)oc2cc(O)cc(O)c12 [Amentoflavone],0.994,1.42,1.16,1.23,1.19,1.17,1.29,,1.07,1.03
CC(C)c1cc(-c2n[nH]c(=O)n2-c2ccc3c(ccn3C)c2)c(O)cc1O [Ganetespib],1.04,1.03,1,1.04,1.03,1.08,1.07,1.14,0.915,1
CC(=O)c1ccc(S(=O)(=O)NC(=O)NC2CCCCC2)cc1 [Acetohexamide],0.972,1.04,0.846,1.09,1.08,1.05,1.18,1.21,0.908,1.08
COC1=CC(=O)c2ccccc2C1=O [2-Methoxynaphthoquinone],1.01,1.03,0.993,1.05,1.06,1.06,1.14,1.19,0.946,1.07
CC1(C)OC(=O)C=C[C@]2(C)[C@H]3CC[C@@]4(C)[C@H](c5ccoc5)OC(=O)[C@H]5O[C@]54[C@]3(C)C(=O)C[C@@H]12 [Obacunone],1.07,1.03,1.06,1.08,1.12,1.07,1.11,1.09,0.979,1.05
COc1ccc(-c2coc3cc(O)ccc3c2=O)cc1O [Calycosin],1.08,1.02,1,1.06,1.03,1.08,1.01,1.25,1.01,1.07

SMILES,"normalised indicator fluorescence [1, 6]","normalised indicator fluorescence [1, 7]","normalised indicator fluorescence [2, 6]","normalised indicator fluorescence [2, 7]","normalised indicator fluorescence [3, 6]","normalised indicator fluorescence [3, 7]","normalised indicator fluorescence [4, 6]","normalised indicator fluorescence [4, 7]","normalised indicator fluorescence [5, 6]","normalised indicator fluorescence [5, 7]"
CNc1ccc([N+](=O)[O-])c(Nc2ccc3[nH]ncc3c2)n1,0.903,0.996,0.899,1.02,0.959,1.15,1.1,1.35,0.93,0.929
CCNC(=O)c1noc(-c2cc(Cl)c(O)cc2O)c1-c1ccc(OC)cc1,1.05,1.04,1.06,1.06,1.06,0.964,1.1,1.17,1.03,1.05
NC(=O)c1ccccc1Nc1ccnc(Nc2cccc(O)c2)n1,0.949,1.02,0.974,1.02,0.967,0.979,1.12,1.2,0.993,1.04
Cc1c(F)cc(C(=O)NC2CC2)cc1-c1ccc(C(=O)NCC(C)(C)C)cn1 [Losmapimod],0.997,1.02,0.887,1.04,1.07,1.08,1.06,1.13,0.95,1.06
COc1ccc(C2CC(=O)c3c(O)cc(OC4OC(COC5OC(C)C(O)C(O)C5O)C(O)C(O)C4O)cc3O2)cc1OC (stereo not given) [Methyl hesperidin],0.968,1.08,0.942,0.97,1.05,1.03,1.14,1.14,0.967,1.07
O=C(COc1ccc(Cl)cc1)NC1CCC(NC(=O)COc2ccc(Cl)cc2)CC1 (stereo not given),1.03,1.04,0.954,1.03,1.05,1.01,1.07,1.08,0.894,1.05
O=C(O)/C=C/c1ccc(Cn2ccnc2)cc1 [Ozagrel],0.962,1.05,0.996,1.03,1.07,1.05,1.12,1.19,0.929,1.03
N=C(NCCCCCCNC(=N)NC(=N)Nc1ccc(Cl)cc1)NC(=N)Nc1ccc(Cl)cc1 [Chlorhexidine],0.988,1.04,1.05,1,0.96,0.994,1.05,1.05,0.83,1.07
O=C(Nc1nc2ccc(NC(=O)C34CC5CC(CC(C5)C3)C4)cc2s1)c1ccccc1,1,1.02,0.991,1.02,1.14,1.05,1.1,1.06,0.997,0.982
C[C@H]1[C@H](C)CC[C@]2(C(=O)O)CC[C@]3(C)C(=CC[C@@H]4[C@@]5(C)C[C@@H](O)[C@H](O)[C@@](C)(CO)[C@@H]5CC[C@]43C)[C@H]12 [Asiatic acid],0.974,1.01,0.904,1.07,1.03,0.961,1.15,1.06,0.846,1.03
COC(=O)c1ccc([C@H]2c3[nH]c4ccccc4c3C[C@H](C(=O)OC)N2C(=O)CCl)cc1,1.05,1,0.974,1.02,0.997,1.09,1.01,1.39,1.09,1.03
CC(C)=CCC[C@](C)(O[C@@H]1O[C@H](CO)[C@@H](O)[C@H](O)[C@H]1O)[C@H]1CC[C@]2(C)[C@@H]1[C@H](O)C[C@@H]1[C@@]3(C)CC[C@H](O)C(C)(C)[C@@H]3[C@@H](O[C@@H]3O[C@H](CO)[C@@H](O)[C@H](O)[C@H]3O[C@@H]3OC[C@@H](O)[C@H](O)[C@H]3O)C[C@]12C [Notoginsenoside R1],1.04,1.01,1,0.991,1.15,0.995,1.21,1.09,0.982,1.01
Fc1ccc(-c2nc3n(c2-c2ccncc2)CCS3)cc1,1.08,1.08,0.993,1.02,1.07,1.13,1.09,1.18,0.947,1.04
CCOc1cc(C(=O)N2CCC(N3CCN(C)CC3)CC2)ccc1Nc1ncc2c(n1)N(C1CCCC1)c1ccccc1C(=O)N2C,1.09,1.04,0.946,1.01,1.03,1.01,1.07,1.1,0.938,1
O=C(O)C(O)Cc1ccc(O)c(O)c1 (stereo not given) [Sodium Danshensu],0.941,1.02,0.888,1.05,0.976,1.05,1.07,0.994,0.964,1.08
Oc1ccc(-c2nc(-c3ccc(F)cc3)c(-c3ccncc3)[nH]2)cc1,1.1,1.04,0.993,1.03,1.08,1.13,1.09,1.2,0.999,1.04
